Among the data in PubChem BioAssay AID2284156 (EPA ToxCast) are outcome values, retold here.

The source made the active and inactive calls. How the source made its calls: active means hit-call score of the fitted dose curve at least 0.9, where 1 is the maximum; inactive means score below 0.9.

Chain of Muscarinic acetylcholine receptor M5 (Homo sapiens) (P08912 whole entry, looked up): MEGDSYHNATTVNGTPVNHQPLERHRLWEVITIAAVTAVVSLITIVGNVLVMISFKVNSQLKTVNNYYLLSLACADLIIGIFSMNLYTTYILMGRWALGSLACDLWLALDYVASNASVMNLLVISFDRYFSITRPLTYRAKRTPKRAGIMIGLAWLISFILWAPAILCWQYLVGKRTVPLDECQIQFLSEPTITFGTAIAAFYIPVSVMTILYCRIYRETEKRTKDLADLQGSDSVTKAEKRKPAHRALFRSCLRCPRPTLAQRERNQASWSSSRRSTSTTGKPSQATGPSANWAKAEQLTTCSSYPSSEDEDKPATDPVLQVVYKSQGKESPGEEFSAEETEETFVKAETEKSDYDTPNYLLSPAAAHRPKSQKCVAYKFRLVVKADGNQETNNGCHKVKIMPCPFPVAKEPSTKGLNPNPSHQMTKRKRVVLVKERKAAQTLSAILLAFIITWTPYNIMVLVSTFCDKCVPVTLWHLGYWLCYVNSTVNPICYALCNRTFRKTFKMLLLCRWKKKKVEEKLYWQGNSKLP

The target in this assay is Muscarinic acetylcholine receptor M5 (Homo sapiens) (UniProt P08912). Description: ERF_FR_GPCR_hCHRM5: Eurofins (ERF) G Protein-Coupled Receptor (GPCR) Radioligand Binding LeadHunter Assay for human Muscarinic Acetylcholine Receptor M5 Antagonism, conducted at France lab site. The protocol:
ERF_FR_GPCR_hCHRM5 is a biochemical, single-readout assay that uses extracted gene-proteins in a cell-free assay. Measurements were taken 1 hour after chemical dosing in a 96-well plate. See M5 Human Acetylcholine (Muscarinic) GPCR Binding (Antagonist Radioligand) Assay, Cerep.ERF_FR_GPCR_hCHRM5 is an assay component calculated from the ERF_FR_GPCR_hCHRM5 assay. It is designed to measure radioligand binding using a type of binding reporter as detected by scintillation counting with radiometry technology.Data from the assay component ERF_FR_GPCR_hCHRM5 was analyzed at the assay endpoint, ERF_FR_GPCR_hCHRM5, in the positive analysis fitting direction relative to DMSO as the negative control and baseline of activity. Using a type of binding reporter, loss-of-signal activity can be used to understand changes in binding as they relate to gene CHRM5. To generalize the intended target to other relatable targets, this assay endpoint is annotated to the gpcr intended target family, where the subfamily is acetylcholine (Muscarinic).
Human cells are incubated for 60 minutes at room temprature with [3H]4-DAMP ligand (0.3 nM) and 4-Damp methiodide as control inhibitor.Test Sample Requirements: Minimum for 1) Screen: 60 ul of 10 mM stock -OR- 1 mg (pre-weighed) for 10 uM final testing. 2) Dose Response: 90 ul of 10 mM stock -OR- 1 mg (pre-weighed) for a top concentration at 10 uM.
On to `O=C(/C=C/c1ccc(O)cc1)CC(=O)/C=C/c1ccc(O)cc1`, for which the compound was classed as inactive.
